# About 1,300 (0.68%) of roughly 190,000 compounds were called active. For the sample, actives were picked, then their nearest neighbours and some compounds at random. Unmarked numbers belong to inactive results. Cut-off read from the data, not from the text of the source: active = inhibition above about 50%; inactive = the rest.
# Molecular target: Mannose-6-phosphate isomerase (Homo sapiens) (UniProt P34949)
# Assay: MPI inhibition at elevated mannose 6-phosphate – biochemical, fluorescence intensity, high mannose 6-phosphate, primary screen (AID 1220)
# Conditions: recombinant PMI enzyme, coupled fluorescence intensity; at 20 µM; active compounds read high
# Sequence of Mannose-6-phosphate isomerase (Homo sapiens) (P34949 whole entry, looked up): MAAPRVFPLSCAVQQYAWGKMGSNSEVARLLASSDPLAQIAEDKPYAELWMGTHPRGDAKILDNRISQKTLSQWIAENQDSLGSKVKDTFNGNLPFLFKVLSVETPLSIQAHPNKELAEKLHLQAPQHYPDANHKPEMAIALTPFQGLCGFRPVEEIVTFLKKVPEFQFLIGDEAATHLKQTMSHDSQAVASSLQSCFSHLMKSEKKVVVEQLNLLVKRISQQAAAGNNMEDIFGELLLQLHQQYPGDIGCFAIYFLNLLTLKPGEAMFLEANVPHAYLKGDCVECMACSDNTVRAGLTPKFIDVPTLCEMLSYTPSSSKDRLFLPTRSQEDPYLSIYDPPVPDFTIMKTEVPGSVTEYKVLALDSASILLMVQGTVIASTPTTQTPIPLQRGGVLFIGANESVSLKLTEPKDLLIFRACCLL
row,Compound,inhibition
1,NC(=S)N/N=C\c1c2ccccc2cc2ccccc12,-132%
2,CCC(/C=C1\Sc2ccc(OC)cc2N1CCO)=C\c1sc2ccc(OC)cc2[n+]1CCO,13%
3,Nc1ccccc1C(=O)N1CCCC1,8.2%
4,CC(=O)OC1CC(C)(C)N(OC(=O)c2ccccc2)C(C)(C)C1,-2.2%
5,Cn1cccc1CNC(=O)Nc1ccccc1,-5.8%
6,COc1ccc(CC2(CO)CCN(Cc3cccc(OC)c3OC)CC2)cc1,6.7%
7,COc1cc(C2C(C(C)=O)=C(O)C(=O)N2CCc2c[nH]c3ccccc23)ccc1O (centres undefined),21.6%
8,O=C(CNc1cccc2ccccc12)N/N=C/c1ccc([N+](=O)[O-])cc1,18.1%
9,CCOC(=O)C1Sc2[nH]c(=O)sc2C(c2ccc(Cl)cc2)C1C(=O)OCC (centres undefined),-88.8%
10,O=C1c2ccccc2C(=O)c2c1ncn2-c1ccccc1,59.1% (active)
11,CCOc1c(O)ccc(C2NC(=O)NC(C)=C2C(=O)OC)c1[N+](=O)[O-] (centres undefined),50.9% (active)
12,CCOc1cc(/C=C2\C(=O)N(Cc3ccc(C)cc3)C(C)=C2C(=O)OC)ccc1O,53.3% (active)
13,O=c1oc2ccccc2cc1-c1cn2ccccc2n1,-4.7%
14,CCN1/C(=C/c2cc[n+](C)cc2)C=Cc2cc(C)ccc21,66.7% (active)
15,O=C(O)C1CC(O)CN1c1nc(Cl)ccc1[N+](=O)[O-] (centres undefined),64.1% (active)
16,CCOc1ccc(NC(=O)CSc2nc3c(c(=O)n2C)SC(C)C3)cc1 (centres undefined),4.9%
17,O=c1oc2c(O)c(O)cc3c(=O)oc4c(O)c(O)cc1c4c23,61.2% (active)
18,O=C(O)CCSc1nnc(COc2ccc([N+](=O)[O-])cc2)n1-c1ccccc1,7.5%
19,CCOc1ccc(NC2=C(OC)C(=O)c3ccccc3C2=O)cc1,25.9%
20,CCOc1ccc(/C=C/[N+](=O)[O-])c2ccccc12,55.6% (active)
21,CCCCn1c(NCc2ccccc2NS(=O)(=O)c2ccc(C)cc2)nc2ccccc21,15.2%
22,CC1(C)CC(NCCN2CCN(C3=CC(=C(C#N)C#N)CC(C)(C)C3)CC2)=CC(=C(C#N)C#N)C1,12.4%
23,NS(=O)(=O)c1ccc(CCNC(=O)NC2(C(F)(F)F)Oc3ccccc3O2)cc1,-9.2%
24,O=[N+]([O-])c1cc2oc3c(c2c(C=NCc2ccncc2)c1O)CCCC3,52.5% (active)
25,CCc1nnc(NC(=O)CSc2nnc(COc3ccc(C)cc3)n2-c2ccccc2)s1,8%
26,O=C(/C=C/c1c[nH]c2ccccc12)c1ccccc1,52.5% (active)
27,CC(=O)C1=C(C)OC(N)=C(C#N)C1c1cccnc1 (centres undefined),42.6%

row,Compound,inhibition
1,COc1cccc(C2=NCCc3cc4c(cc32)OCO4)c1OC,1.3%
2,N#C/C(=C/c1ccc(N2CCOCC2)o1)c1nc2ccccc2[nH]1,38.4%
3,CCOC(=O)C(C#N)C(Cc1ccccc1)c1ccco1 (centres undefined),5.7%
4,Cc1ccc2cccc(OCC(=O)c3cc(C)n(Cc4ccco4)c3C)c2n1,20.9%
5,CCOc1ccccc1N(CC(=O)NC1CCCCC1)C(=O)c1nsc(Cl)c1Cl,8.5%
6,Cc1c(/C=N\NC(=O)c2csc3ccccc23)cnn1C,2.4%
7,Cc1ccc2c(c1)NC(C(C)(C)C)CO2 (centres undefined),-5.8%
8,CSc1sc(C)cc1C1C(C#N)=C(N)N(c2cccnc2)C2=C1C(=O)CC(C)(C)C2 (centres undefined),13.9%
9,CCNC(=S)N1CCN(C(c2ccccc2)c2ccccc2)CC1,18.7%
10,C=CCc1cccc2cc(C(=O)NCc3cccnc3)c(=O)oc12,3.6%
11,COc1cc(CNCC2CCCO2)ccc1OCC(N)=O (centres undefined),-5.5%
12,CCOc1ccc(C(C)=O)cc1CSc1nnc(-c2cccs2)n1CC1CCCO1 (centres undefined),10.7%
13,Cc1cc(C)c(C(=O)COc2cccnc2[N+](=O)[O-])cc1C,24.3%
14,O=C1CC(c2ccccc2)n2nc(NC(=O)c3cccnc3)nc2N1 (centres undefined),-4.6%
15,Cn1cnc2cc(NC(=O)c3ccc(Cl)cc3)ccc21,-16.1%
16,COc1ccc(OC)c(N=C2C(=O)Nc3ccccc32)c1,5.1%
17,CCCc1c(O)nc(SCC(=O)NCCc2ccc(OC)c(OC)c2)[nH]c1=O,6.4%
18,O=C(Oc1c(CN2CCOCC2)cc(Cl)c2cccnc12)c1ccccc1F,51.4% (active)
19,Cn1c(=O)[nH]c(=O)c2c1nc(N1CCCC1)n2CC(O)COc1ccccc1 (centres undefined),3.3%
20,COc1ccc(O[C@H]2C=C[C@@H](c3ccccc3)O[C@@H]2COC(=O)CC/C(C)=N/OC[C@@H](O)COCc2ccco2)cc1,19.3%
21,COc1ccccc1NC(=S)N1CCN(C(=O)c2ccco2)CC1,-3%
22,COc1cccc(OCC(=O)NNC(=S)Nc2ccc(Cl)cc2Cl)c1,3.7%
23,Cc1cccc(OCC(=O)N/N=C\c2cn(C)c3ccccc23)c1,-0.8%
24,O=CN1CCN(C(C(=O)NC2CCCC2)c2cc3c(cc2[N+](=O)[O-])OCO3)CC1 (centres undefined),31.4%
25,NC(=O)c1c(NC(=S)Nc2ccc(F)cc2)sc2c1CCCC2,2.3%
26,COc1ccc(N2CCN(C(=O)c3cccc(F)c3)CC2)c([N+](=O)[O-])c1,11.8%
27,Cc1ccc(-c2nc(CN(CC3CCC3)CC3CCCO3)c(C)o2)s1 (centres undefined),5.6%
